# Paper PMC4336329 (PLoS ONE, 2015)
# Hit rate of the full screen: of about 310,000 compounds, about 14,000 (4.5%) showed an effect of 50% or more. Effects have a minus sign here. Shown is part of a subset that was picked to be rich in strong results.
# Biological target: human ether-à-go-go-related gene (hERG) potassium channel (human, UniProt Q12809)
# Assay: primary screen, population patch clamp on CHO cells stably expressing hERG; higher = less effect of the substance
# 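Further: peak tail current of the secondary pulse compared with the same well before compound.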
# human ether-à-go-go-related gene (hERG) potassium channel, sequence (Q12809 whole entry, looked up): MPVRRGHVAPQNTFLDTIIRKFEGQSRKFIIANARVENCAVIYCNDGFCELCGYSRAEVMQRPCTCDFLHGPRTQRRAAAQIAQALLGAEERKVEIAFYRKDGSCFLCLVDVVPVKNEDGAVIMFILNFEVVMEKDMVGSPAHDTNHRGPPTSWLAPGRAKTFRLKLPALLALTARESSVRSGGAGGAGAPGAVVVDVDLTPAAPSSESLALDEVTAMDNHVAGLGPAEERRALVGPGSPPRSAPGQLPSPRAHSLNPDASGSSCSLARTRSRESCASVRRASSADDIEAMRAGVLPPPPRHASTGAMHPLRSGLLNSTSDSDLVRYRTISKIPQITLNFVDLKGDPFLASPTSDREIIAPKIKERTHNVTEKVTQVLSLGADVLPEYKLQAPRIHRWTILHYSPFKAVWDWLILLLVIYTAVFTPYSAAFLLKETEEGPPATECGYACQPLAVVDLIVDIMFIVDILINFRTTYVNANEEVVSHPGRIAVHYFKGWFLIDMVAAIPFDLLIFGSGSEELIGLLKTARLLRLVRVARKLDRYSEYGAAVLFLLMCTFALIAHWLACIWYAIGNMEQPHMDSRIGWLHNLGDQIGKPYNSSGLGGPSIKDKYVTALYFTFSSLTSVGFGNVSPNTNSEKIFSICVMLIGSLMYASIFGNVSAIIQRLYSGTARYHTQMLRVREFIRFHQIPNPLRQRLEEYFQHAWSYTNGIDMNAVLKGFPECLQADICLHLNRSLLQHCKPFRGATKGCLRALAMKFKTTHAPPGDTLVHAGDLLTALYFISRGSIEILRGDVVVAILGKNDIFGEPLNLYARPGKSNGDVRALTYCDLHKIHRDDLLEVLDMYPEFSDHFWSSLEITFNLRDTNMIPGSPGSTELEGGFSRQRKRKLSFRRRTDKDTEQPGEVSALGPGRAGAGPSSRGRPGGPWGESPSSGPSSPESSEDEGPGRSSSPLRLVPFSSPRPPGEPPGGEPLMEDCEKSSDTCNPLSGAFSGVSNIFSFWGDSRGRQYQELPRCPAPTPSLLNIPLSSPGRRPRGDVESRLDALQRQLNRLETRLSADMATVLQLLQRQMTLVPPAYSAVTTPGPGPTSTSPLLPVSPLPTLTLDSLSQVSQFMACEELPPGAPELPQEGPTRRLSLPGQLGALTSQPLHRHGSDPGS
row,Compound,"hERG current change (%, negative = inhibition) at 10uM [%]"
1,O=C(NCCc1ccccn1)c1cc(-c2ccc(Cl)cc2)nc2ccccc12,-19.6
2,CSc1ccccc1C(=O)N1CCCCC1,-9.98
3,COc1cccc(CCN2C(=O)C(=O)N([C@@H](CNCc3ccccc3)Cc3ccccc3F)C[C@@H]2C(C)(C)C)c1,-48.5
4,O=C(N/N=C/c1cccs1)c1cnccn1,-1.91
5,CCOc1ccccc1Nc1cc(C)nc2ccc(C)cc12,-70.1
6,COc1ccc(N2CCN(c3cc(C)nc4ccc(OC)cc34)CC2)cc1,-69.1
7,CCN(CC(=O)NCCc1ccc(F)cc1)Cc1nc2ccccc2c(=O)[nH]1,-50.7
8,Cc1noc(C)c1COc1ccc(C(=O)OCC(=O)NCCN2C(=O)CSC2=O)cc1,-8.06
9,CCCCn1nc(C(=O)NCC2COc3ccccc3O2)c2ccccc2c1=O (stereo not drawn),-49.1
10,Cc1ccc(SCc2nc3ccccc3n2CC(=O)Nc2ccc(Cl)cc2)cc1,-8.31
11,Cc1ccc(-n2cc(CNCCn3nc(C)cc3C)c(-c3ccc(F)cc3)n2)cc1,-50.8
12,COc1ccc(C(=O)Nc2nc(CC(=O)NCCc3ccccc3OC)cs2)cc1,-6.94
13,CCOC(=O)C1CCN(c2nc3c(C)cccn3c(=O)c2/C=C(\C#N)S(=O)(=O)c2ccccc2)CC1,-18.1
14,Br.COC(=O)Cn1c(=N)n(CCN2CCCCC2)c2ccccc21,-19.2
15,O=C(Nc1ccccc1N1CCCC1)c1ccccc1Cl,6.75
16,CCN(CC)c1ccc2cc(C(N)=O)c(=O)oc2c1,9.31
17,Cn1c(=O)n(C)c2cc([N+](=O)[O-])c(N3CCN(C(=O)c4cccc(Cl)c4)CC3)cc21,-64.2
18,COc1ccc(N2CCN(C3CCCN(Cc4cccc(C(C)=O)c4)C3)CC2)cc1 (stereo not drawn),-30.2
19,CCCn1nc(C(=O)NCc2ccc3c(c2)OCO3)c2ccccc2c1=O,1.89
20,Cl.O=C(CN1CCN(C(=O)c2cccs2)CC1)NC1CCCCC1,-1.7
21,CCOC(=O)c1c(S(=O)(=O)NCCc2ccc(OC)c(OC)c2)c(C)n(C)c1C,4.97
22,COc1ccc(Cc2nnc(NC(=O)c3ccc(Cl)c([N+](=O)[O-])c3)s2)cc1,15
23,O=C1Nc2ccccc2N(O)N1c1cc(-c2ccc(Cl)cc2)[nH]n1,22.9

row,Compound,"hERG current change (%, negative = inhibition) at 10uM [%]"
1,CCOC(=O)c1c(CN2CCCCC2)n(C)c2cc(Br)c(OC)cc12,-31.7
2,Br.O=C(CN1C2=NCCCN2c2ccccc21)c1cccc(Br)c1,-71
3,CCCCCC(=O)N1CC2(CC(c3cccc(NC(=O)c4ccccc4)c3)=NO2)C[C@@H]1C(N)=O (stereo partly drawn),-54.6
4,O=C1CCC(C(=O)N2CCCCCC2)CN1CCc1ccc(Cl)cc1 (stereo not drawn),-28.9
5,OC1CCCN(Cc2cn(Cc3ccccc3)nc2-c2cc3ccccc3o2)C1 (stereo not drawn),-44.7
6,CCn1c(O)c(/C=N/NC(=O)c2ccccc2)c(=O)n(CC)c1=S,13.6
7,CCNS(=O)(=O)c1ccc2nc(NC(=O)c3cccnc3)sc2c1,-1.78
8,Cc1cc(CNC(=O)c2cccc(OC3CCN(S(=O)(=O)N(C)C)CC3)c2)on1,0.225
9,CCN1CCN(c2cc(C)c3cc(NC(=S)N4CCCCC4)ccc3n2)CC1,-50.1
10,O=C1CCCC2=C1C(c1ccccc1)C1C(=O)c3ccccc3C1=N2 (stereo not drawn),6.16
11,Cc1cccn2c(=O)c3cc(C(=O)NCC4CCCO4)c(=N)n(CC4CCCO4)c3nc12 (stereo not drawn),-81.9
12,COc1ccc(NC(=O)c2sc(NC(=O)COc3ccccc3)nc2C)cc1,1.76
13,CCn1c(N2CCN(CC(=O)Nc3cccc(C)c3C)CC2)nc2ccccc21,-63.6
14,Brc1ccc(OCCCN2CCOCC2)cc1.O=C(O)C(=O)O,-28.1
15,CN(CCOc1ccccc1)C(=O)c1ccc(Cl)c(S(=O)(=O)N2CCCCC2)c1,-67.4
16,CCN1C(=O)C(CC(=O)Nc2ccc(F)cc2)N(CCCN2CCN(c3ccc(F)cc3)CC2)C1=S (stereo not drawn),-62.2
17,CCOC(=O)N1CCC(N2C(=O)c3ccccc3C2Nc2cc(C(=O)OC)cc(C(=O)OC)c2)CC1 (stereo not drawn),-17.5
18,CCCC(O)(CCC)C(=O)NNc1ccccc1,12.4
19,O=C(NCCCn1ccnc1)/C(=C\c1cccs1)NC(=O)c1cccs1,-62
20,S=C(Nc1ccccc1)N1CCN(Cc2ccccc2)CC1,-4.13
21,Cc1ccc(CNC(=O)/C=C/c2ccc(Br)o2)cc1,-26.2
22,CCC1=C([N+](=O)[O-])C(c2ccc3c(c2)OCO3)NC(=O)N1 (stereo not drawn),16
23,CCOC(=O)C1(Cc2ccccc2C(F)(F)F)CCN(Cc2ccon2)CC1,-2.88

row,Compound,"hERG current change (%, negative = inhibition) at 10uM [%]"
1,COC(=O)[C@@H]1Cc2c([nH]c3ccccc23)C(C)(C)N1C(=O)CCl,3.24
2,COc1ccc2nc(C)cc(N3CCC(C(N)=O)CC3)c2c1,-33.7
3,COc1ccc(NC(=O)CN2CCCN(S(=O)(=O)c3ccc(F)cc3)CC2)c(OC)c1,-54.6
4,O=C(O)/C=C/c1ccc(O)c(O)c1,13.1
5,CS(=O)(=O)N(CC(=O)Nc1ccc(F)cc1)C1CCCCC1,12.6
6,CCN(CC)CCn1c(=S)[nH]c2cc(C(=O)NCc3ccccc3Cl)ccc2c1=O,-76.1
7,CCOc1ccc(C(C)=O)cc1CSc1nnc(-c2ccncc2)n1CCOC,-0.498
8,c1ccc2c(Nc3ccc4c(c3)OCCO4)c3c(nc2c1)CCCC3,-92.4
9,COc1ccc(C(=O)NCCSc2ccc(C)cc2)cc1,-11
10,Cc1cn(S(=O)(=O)c2cc(Br)ccc2Br)cn1,1.08
11,O/N=C\c1ccccc1Oc1ccc(F)cc1,12.8
12,O=C(CCc1ccccc1)N1CCCC1,8.96
13,CN(C)S(=O)(=O)c1cccc(NC(=O)CSc2nc3c(cc2C#N)C(=O)CC(C)(C)C3)c1,-34.7
14,CN(C1CCCCC1)S(=O)(=O)c1ccc2c(c1)c(=O)c(C(=O)NCCCN1CCCC1)cn2C,-25.6
15,Cc1cc(C)c(C)c(S(=O)(=O)N2CCN(Cc3nc4ccccc4[nH]3)CC2)c1C,0.133
16,O=C(CN1C(=O)/C(=C/c2cccc(Br)c2)SC1=S)NCCCN1CCOCC1,5.42
17,CN1C(N)=NC(=O)/C1=C\c1ccc(Br)cc1,8.35
18,Cc1cc2occ(CC(=O)N(C)CC(=O)Nc3ccc(F)cc3)c2cc1C,-9.51
19,Cc1c(Nc2nc3ccccc3nc2NS(=O)(=O)c2cccc(Cl)c2)c(=O)n(-c2ccccc2)n1C,-2.18
20,COc1ccc(NC(=O)c2ccc(NC(=O)COC(=O)CC(NC(=O)c3ccccc3Cl)c3ccccc3)cc2)cc1 (stereo not drawn),-2.55
21,COCCCNC(=S)N(Cc1cccnc1)Cc1ccc(OC)c(OC)c1,12.4
22,OC(CSc1ccc(F)cc1)CN1CCN(c2ccccc2)CC1 (stereo not drawn),-41.7
23,O=C(NCc1n[nH]c(=O)c2ccccc12)C1CC(=O)N(c2ccccc2)C1 (stereo not drawn),-1.81

row,Compound,"hERG current change (%, negative = inhibition) at 10uM [%]"
1,Cc1cccc(C(=O)NCCCNC(=O)c2cccc(C)c2)c1,-3.67
2,Cc1cc(Br)ccc1OCCCCN1CCCCC1.O=C(O)C(=O)O,-78.9
3,O=C(C1CCN(C2CCN(Cc3ccc4c(c3)CCO4)CC2)CC1)N1CCOCC1,-26.6
4,O=C(CSc1ccc2nnc(-c3ccccc3)n2n1)NCc1ccc2c(c1)OCO2,-80.3
5,COc1ccc(-c2csc(NC(=O)c3cc(=O)c4ccccc4o3)n2)cc1OC,4.58
6,COc1ccccc1NC(=O)Nc1ccnn1C1CCCCC1,-12.7
7,CC(C)Oc1cccc(C(=O)C2CCCN(C3CCOCC3)C2)c1 (stereo not drawn),-10.5
8,COc1ccc(Cl)cc1C(=O)NCC(c1ccco1)N(C)C (stereo not drawn),-4.19
9,COc1cc(O)c(C(CCN2CCOCC2)c2cc(OC)c(OC)c(OC)c2)c(OC)c1 (stereo not drawn),8.02
10,NC(=O)C1CCN(C(=S)NC2CC3C=CC2C3)CC1 (stereo not drawn),16.2
11,O=C(NCCNc1ccc(Cl)cc1[N+](=O)[O-])c1ccccc1F,3.81
12,COc1ccccc1C1CCN(Cc2ccc(C)cc2)CC1,-90
13,CCn1c(CN2CCN(Cc3ccc(C)cc3)C(CCO)C2)nc2ccccc21 (stereo not drawn),-74.7
14,COC(=O)c1ccc(COC(=O)Cc2n[nH]c(=O)c3ccccc23)cc1,-1.24
15,COC(=O)c1ccc(/C=C/C(=O)OCC(=O)Nc2ncc(Cl)cc2Cl)cc1,-19.9
16,COc1ccc(Nc2cc(C)nc3ncnn23)cc1Cl,-39.5
17,CC1(OC(=O)C2CCCC2)C(=O)C=C2C=C(c3ccsc3)N(C3CC3)C=C2C1=O (stereo not drawn),16.5
18,CCN1CCCC1CNCc1ccc(OCc2ccc(Cl)nc2)c(OC)c1.Cl (stereo not drawn),-39.1
19,COc1ccccc1NC(=O)CCCCCN1C(=O)c2cccc([N+](=O)[O-])c2C1=O,-39.2
20,COc1cc(C2C(C#N)=C(N)N(c3cccnc3)C3=C2C(=O)CCC3)ccc1O (stereo not drawn),-12
21,Cc1ccc2[nH]c3c(=O)n(CCCN4CCOCC4)cnc3c2c1,-17.8
